# Assays:
# Assay in all cases: log2 fold change of tryptic peptide abundance, ligand vs vehicle (limited proteolysis) (log2 ratio); higher = more trypsin-susceptible (destabilized)
# [1] = molecular target: T1, UniProt P02918; details: peptide sequence: NSPPQYAGPIR; peptide start residue: 506; ligand concentration: 10 uM; sample: E. coli crude lysate
# T1 sequence (whole entry): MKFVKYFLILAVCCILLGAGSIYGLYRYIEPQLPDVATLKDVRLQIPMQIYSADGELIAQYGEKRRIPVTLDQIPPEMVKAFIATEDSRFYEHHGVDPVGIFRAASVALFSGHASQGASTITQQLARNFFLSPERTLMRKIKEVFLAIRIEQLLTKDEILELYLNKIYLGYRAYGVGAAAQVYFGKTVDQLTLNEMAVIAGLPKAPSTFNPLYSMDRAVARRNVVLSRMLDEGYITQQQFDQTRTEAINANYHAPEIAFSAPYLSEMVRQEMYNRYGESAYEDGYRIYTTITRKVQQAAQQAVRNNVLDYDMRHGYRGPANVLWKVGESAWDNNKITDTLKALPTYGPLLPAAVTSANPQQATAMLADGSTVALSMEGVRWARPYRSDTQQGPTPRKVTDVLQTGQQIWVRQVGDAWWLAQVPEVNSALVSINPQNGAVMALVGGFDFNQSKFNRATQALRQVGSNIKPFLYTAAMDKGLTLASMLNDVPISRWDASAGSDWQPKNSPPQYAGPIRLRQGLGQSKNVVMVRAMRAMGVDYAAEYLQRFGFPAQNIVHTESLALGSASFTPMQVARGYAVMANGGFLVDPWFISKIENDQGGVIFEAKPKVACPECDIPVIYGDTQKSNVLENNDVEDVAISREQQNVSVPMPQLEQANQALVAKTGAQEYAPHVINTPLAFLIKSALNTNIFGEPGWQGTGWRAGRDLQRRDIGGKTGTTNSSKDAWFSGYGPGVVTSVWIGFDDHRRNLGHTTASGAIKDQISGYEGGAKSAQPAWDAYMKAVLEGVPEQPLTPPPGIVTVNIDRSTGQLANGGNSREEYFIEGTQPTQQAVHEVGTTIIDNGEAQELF
# [2] = molecular target: T2, UniProt P02919; details: peptide sequence: QPNGQVWSPQNDDRR; peptide start residue: 542; ligand concentration: 10 uM; sample: E. coli crude lysate
# T2 sequence (whole entry): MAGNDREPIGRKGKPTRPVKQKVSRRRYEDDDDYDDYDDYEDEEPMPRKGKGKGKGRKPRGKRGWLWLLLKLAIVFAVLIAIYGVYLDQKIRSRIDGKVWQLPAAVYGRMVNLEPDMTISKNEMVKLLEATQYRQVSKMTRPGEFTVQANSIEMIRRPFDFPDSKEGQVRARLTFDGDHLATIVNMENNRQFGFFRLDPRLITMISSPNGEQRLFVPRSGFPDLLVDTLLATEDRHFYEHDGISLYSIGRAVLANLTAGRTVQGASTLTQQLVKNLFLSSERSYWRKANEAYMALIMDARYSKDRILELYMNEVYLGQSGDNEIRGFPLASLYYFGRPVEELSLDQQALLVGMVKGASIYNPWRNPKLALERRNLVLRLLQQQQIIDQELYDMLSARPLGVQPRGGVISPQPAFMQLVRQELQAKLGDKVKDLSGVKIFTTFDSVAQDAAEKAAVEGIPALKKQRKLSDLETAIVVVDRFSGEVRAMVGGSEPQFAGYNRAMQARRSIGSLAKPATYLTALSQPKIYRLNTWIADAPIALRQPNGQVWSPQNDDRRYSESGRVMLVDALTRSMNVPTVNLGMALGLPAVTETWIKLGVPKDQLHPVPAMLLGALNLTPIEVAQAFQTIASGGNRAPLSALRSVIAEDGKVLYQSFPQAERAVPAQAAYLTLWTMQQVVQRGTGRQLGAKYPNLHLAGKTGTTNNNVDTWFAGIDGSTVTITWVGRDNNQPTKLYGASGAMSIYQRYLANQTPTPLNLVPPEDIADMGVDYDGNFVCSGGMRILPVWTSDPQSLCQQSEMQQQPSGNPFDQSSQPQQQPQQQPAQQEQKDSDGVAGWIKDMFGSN
# [3] = molecular target: UniProt P24228; details: peptide sequence: AGLHQAGVDGK; peptide start residue: 403; ligand concentration: 10 uM; sample: E. coli crude lysate
# Chain of UniProt P24228 (P24228 whole entry): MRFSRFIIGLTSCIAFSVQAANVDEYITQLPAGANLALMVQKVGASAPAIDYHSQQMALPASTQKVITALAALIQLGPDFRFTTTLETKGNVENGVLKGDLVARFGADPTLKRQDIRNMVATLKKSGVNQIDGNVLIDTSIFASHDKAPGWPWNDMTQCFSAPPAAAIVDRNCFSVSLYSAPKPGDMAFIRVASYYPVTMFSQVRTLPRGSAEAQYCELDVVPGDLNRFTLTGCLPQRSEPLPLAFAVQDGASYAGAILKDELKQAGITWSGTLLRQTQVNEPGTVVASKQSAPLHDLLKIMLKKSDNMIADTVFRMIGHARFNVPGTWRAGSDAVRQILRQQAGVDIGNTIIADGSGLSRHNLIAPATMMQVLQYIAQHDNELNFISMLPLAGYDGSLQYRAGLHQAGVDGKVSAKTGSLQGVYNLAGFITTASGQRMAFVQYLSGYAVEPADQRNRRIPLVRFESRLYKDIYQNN
# [4] = molecular target: T3, UniProt P77754; details: peptide sequence: DLNLTDAQK; peptide start residue: 54; ligand concentration: 10 uM; sample: E. coli crude lysate
# T3 sequence (whole entry): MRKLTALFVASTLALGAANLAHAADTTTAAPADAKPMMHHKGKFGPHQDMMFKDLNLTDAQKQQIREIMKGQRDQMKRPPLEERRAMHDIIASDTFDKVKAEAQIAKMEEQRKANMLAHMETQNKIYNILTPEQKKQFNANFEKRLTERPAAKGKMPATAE
smiles,measurement,setting,value
CC1(C)S[C@@H]2[C@H](NC(=O)[C@H](N)c3ccccc3)C(=O)N2[C@H]1C(=O)O [ampicillin],log2 fold change,[1],-1.56
same,log2 fold change,[2],1.86
same,log2 fold change,[3],-3.07
same,log2 fold change,[4],-0.675
